Laboratory results published in PubChem BioAssay (NCI).
Compounds without any hit were thinned out: in the full panel of roughly 83,000, 20% have a hit.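 Each cell line was grown in a 96-well plate and treated with one concentration of compound for 48 hours. Values below 10 were considered active.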 Active and inactive are the calls of the source.

Legend:
Assay in all cases: NCI-60 one-dose screen, 48 h (100 = growth as untreated, 0 = no growth, -100 = all killed)
SK-MEL-2 melanoma = details: 10 µM unless noted
EKVX NSCLC = details: 10 µM unless noted
SN12C renal = details: 10 µM unless noted
UO-31 renal = details: 10 µM unless noted
TK-10 renal = details: 10 µM unless noted
ACHN renal = details: 10 µM unless noted
CAKI-1 renal = details: 10 µM unless noted
A498 renal = details: 10 µM unless noted
CCRF-CEM leukemia = details: 10 µM unless noted
MOLT-4 leukemia = details: 10 µM unless noted
SR leukemia = details: 10 µM unless noted
RPMI-8226 leukemia = details: 10 µM unless noted
OVCAR-8 ovarian = details: 10 µM unless noted
OVCAR-5 ovarian = details: 10 µM unless noted
OVCAR-4 ovarian = details: 10 µM
SK-OV-3 ovarian = details: 10 µM unless noted
IGROV1 ovarian = details: 10 µM unless noted
OVCAR-3 ovarian = details: 10 µM unless noted
HS 578T breast = details: 10 µM unless noted
NCI/ADR-RES ovarian = details: 10 µM unless noted

Measured: growth

C/C=C/C1OC23CCCCC2C(C#N)(C(=N)O3)C1(C#N)C#N (stereo not drawn)
inactive: SK-MEL-2 melanoma 107% | EKVX NSCLC 106% | SN12C renal 93.7% | UO-31 renal 76.2% | TK-10 renal 103% | ACHN renal 94.1% | CAKI-1 renal 81.2% | A498 renal 118% | CCRF-CEM leukemia 81.2% | MOLT-4 leukemia 95% | SR leukemia 49.1% | RPMI-8226 leukemia 98.8% | OVCAR-8 ovarian 93.9% | OVCAR-5 ovarian 103% | OVCAR-4 ovarian 95% | SK-OV-3 ovarian 103% | IGROV1 ovarian 96.2% | OVCAR-3 ovarian 90.2% | HS 578T breast 96.9% | NCI/ADR-RES ovarian 104%

CCCCC1COc2cccc3c2N1C=C/C3=C\C(=O)n1ccc2ccccc21 (stereo not drawn)
inactive: SK-MEL-2 melanoma 70.7% | EKVX NSCLC 82.9% | SN12C renal 94.7% | UO-31 renal 57.5% | TK-10 renal 118% | ACHN renal 88.5% | CAKI-1 renal 41% | A498 renal 70.1% | CCRF-CEM leukemia 67% | MOLT-4 leukemia 40.9% | SR leukemia 16.5% | RPMI-8226 leukemia 65.7% | OVCAR-8 ovarian 91.8% | OVCAR-5 ovarian 94.5% | OVCAR-4 ovarian 65.2% | SK-OV-3 ovarian 77.1% | IGROV1 ovarian 70.2% | OVCAR-3 ovarian 68.4% | HS 578T breast 88% | NCI/ADR-RES ovarian 67.2%

COc1ccc2c(c1)c(-c1noc(-c3cn(C)c4ncc(F)cc34)n1)cn2C
inactive: SK-MEL-2 melanoma 94% | EKVX NSCLC 65% | SN12C renal 52.7% | UO-31 renal 85.1% | TK-10 renal 86.2% | ACHN renal 84.4% | CAKI-1 renal 76.6% | A498 renal 65.7% | CCRF-CEM leukemia 99% | MOLT-4 leukemia 87.6% | SR leukemia 83.8% | RPMI-8226 leukemia 92.1% | OVCAR-8 ovarian 63.7% | OVCAR-5 ovarian 87.6% | OVCAR-4 ovarian 18.4% | SK-OV-3 ovarian 79.1% | IGROV1 ovarian 69.6% | OVCAR-3 ovarian 42% | HS 578T breast 91% | NCI/ADR-RES ovarian 68.3%

O=C(O)CC1CCCCC1c1ccccc1 (stereo not drawn)
inactive: SK-MEL-2 melanoma 97.7% | EKVX NSCLC 115% | SN12C renal 105% | UO-31 renal 75.2% | TK-10 renal 100% | ACHN renal 102% | CAKI-1 renal 103% | A498 renal 122% | CCRF-CEM leukemia 101% | MOLT-4 leukemia 109% | SR leukemia 98.5% | RPMI-8226 leukemia 104% | OVCAR-8 ovarian 106% | OVCAR-5 ovarian 102% | OVCAR-4 ovarian 109% | SK-OV-3 ovarian 104% | IGROV1 ovarian 108% | OVCAR-3 ovarian 118% | HS 578T breast 83% | NCI/ADR-RES ovarian 114%

O=C(O)c1cn(C2CC2)c2cc(N3CCN(Cc4c(O)ccc5ccccc45)CC3)c(F)cc2c1=O
inactive: SK-MEL-2 melanoma 73.8% | EKVX NSCLC 60.4% | SN12C renal 30.3% | UO-31 renal 40.1% | TK-10 renal 61.4% | ACHN renal 53.9% | CCRF-CEM leukemia 67.7% | MOLT-4 leukemia 31.6% | RPMI-8226 leukemia 73.5% | OVCAR-8 ovarian 16.8% | OVCAR-5 ovarian 40.8% | OVCAR-4 ovarian 18.2% | SK-OV-3 ovarian 48.4% | IGROV1 ovarian 32.1% | NCI/ADR-RES ovarian 45.4%
active: CAKI-1 renal 4.12% | A498 renal -16.6% | SR leukemia 1.76% | OVCAR-3 ovarian -44.1% | HS 578T breast -6.63%

CC1Cc2c(ncnc2-n2cnc3ccccc32)N(C)c2ccccc21 (stereo not drawn)
inactive: EKVX NSCLC 48.6% | SN12C renal 35.5% | UO-31 renal 46.4% | TK-10 renal 50% | ACHN renal 55.7% | CAKI-1 renal 33.6% | CCRF-CEM leukemia 13% | MOLT-4 leukemia 23.2% | SR leukemia 15.2% | RPMI-8226 leukemia 26.2% | OVCAR-8 ovarian 44.1% | OVCAR-5 ovarian 95.2% | OVCAR-4 ovarian 65.2% | SK-OV-3 ovarian 17.2% | IGROV1 ovarian 62.5% | OVCAR-3 ovarian 14.7% | HS 578T breast 36.6%
active: SK-MEL-2 melanoma -6.66% | A498 renal -2.09% | NCI/ADR-RES ovarian 9.36%

O=C1/C(=C\c2cn(CC(O)CN3CCCCC3)c3ccccc23)c2ccccc2N1c1c(Cl)cccc1Cl (stereo not drawn)
active: SK-MEL-2 melanoma -83.4% | EKVX NSCLC -81.3% | SN12C renal -68.2% | UO-31 renal -79.8% | TK-10 renal -75.9% | ACHN renal -90.5% | CAKI-1 renal -80.3% | A498 renal -96.3% | CCRF-CEM leukemia -4.36% | MOLT-4 leukemia -30% | SR leukemia -13% | RPMI-8226 leukemia -25.7% | OVCAR-8 ovarian -86.8% | OVCAR-5 ovarian -92.7% | OVCAR-4 ovarian -68.6% | SK-OV-3 ovarian -99.7% | IGROV1 ovarian -70.2% | OVCAR-3 ovarian -99.6% | HS 578T breast -55.3% | NCI/ADR-RES ovarian -56%

CCCCC(CCCCCC(CCCC)C1NC(C)Cc2cc(OC)c(OC)cc21)C1NC(C)Cc2cc(OC)c(OC)cc21 (stereo not drawn)
active: SK-MEL-2 melanoma -81.9% | EKVX NSCLC -61.2% | SN12C renal -21.3% | UO-31 renal -83.5% | TK-10 renal -94.5% | ACHN renal -100% | CAKI-1 renal -63.9% | A498 renal -12.3% | CCRF-CEM leukemia -43.3% | MOLT-4 leukemia -63% | SR leukemia -79.2% | RPMI-8226 leukemia -48.3% | OVCAR-8 ovarian -74.3% | OVCAR-5 ovarian -96.4% | OVCAR-4 ovarian -90.1% | SK-OV-3 ovarian -87.3% | IGROV1 ovarian -34.8% | OVCAR-3 ovarian -94.2% | HS 578T breast -38.6% | NCI/ADR-RES ovarian -88.3%

CCCn1ccnc1C(O)c1ccc(OCc2ccccc2)c(OC)c1 (stereo not drawn)
inactive: SK-MEL-2 melanoma 91.3% | EKVX NSCLC 89.3% | SN12C renal 92.3% | UO-31 renal 63.7% | TK-10 renal 77.8% | ACHN renal 93.6% | CAKI-1 renal 74.8% | A498 renal 102% | CCRF-CEM leukemia 94% | MOLT-4 leukemia 98.5% | SR leukemia 96.1% | RPMI-8226 leukemia 93.9% | OVCAR-8 ovarian 96.7% | OVCAR-5 ovarian 93.3% | OVCAR-4 ovarian 96.5% | SK-OV-3 ovarian 87.7% | IGROV1 ovarian 96.9% | OVCAR-3 ovarian 95.7% | HS 578T breast 109% | NCI/ADR-RES ovarian 91.3%

Cn1cc(-c2noc(-c3cn(C)c4ncc(F)cc34)n2)c2cc(Cl)ccc21
active: OVCAR-4 ovarian -50.6%
inactive: SK-MEL-2 melanoma 101% | EKVX NSCLC 47.1% | SN12C renal 40.8% | UO-31 renal 53.3% | TK-10 renal 28% | ACHN renal 10.2% | CAKI-1 renal 43.2% | A498 renal 69.2% | CCRF-CEM leukemia 99.7% | MOLT-4 leukemia 78.2% | SR leukemia 34.5% | RPMI-8226 leukemia 67% | OVCAR-8 ovarian 48.7% | OVCAR-5 ovarian 61.9% | SK-OV-3 ovarian 87.8% | IGROV1 ovarian 51.7% | OVCAR-3 ovarian 19.7% | HS 578T breast 47% | NCI/ADR-RES ovarian 67.9%

CCOC(=O)C1=C(C(=O)c2ccc(Br)cc2)C(c2ccc(Br)cc2)NC(=S)N1 (stereo not drawn)
inactive: SK-MEL-2 melanoma 110% | EKVX NSCLC 104% | SN12C renal 98.3% | UO-31 renal 76.8% | TK-10 renal 130% | ACHN renal 97.6% | CAKI-1 renal 86% | A498 renal 90.6% | CCRF-CEM leukemia 114% | MOLT-4 leukemia 114% | SR leukemia 108% | RPMI-8226 leukemia 111% | OVCAR-8 ovarian 97.8% | OVCAR-5 ovarian 108% | OVCAR-4 ovarian 107% | SK-OV-3 ovarian 110% | IGROV1 ovarian 92% | OVCAR-3 ovarian 105% | NCI/ADR-RES ovarian 103%

COc1cc2c(cc1OCCCN1CCN(CCCOc3cc4c(cc3OC)C(=O)N3C[C@H](F)C[C@H]3C=N4)CC1)N=C[C@@H]1C[C@@H](F)CN1C2=O
inactive: SN12C renal 25.7% | UO-31 renal 11.8% | CAKI-1 renal 16.9% | OVCAR-8 ovarian 24.4% | SK-OV-3 ovarian 36.1% | IGROV1 ovarian 12.4% | NCI/ADR-RES ovarian 63.6%
active: SK-MEL-2 melanoma -20.5% | EKVX NSCLC -34.3% | TK-10 renal -52.5% | ACHN renal 7.96% | A498 renal -55% | CCRF-CEM leukemia -28.1% | MOLT-4 leukemia -16.7% | SR leukemia -23.4% | RPMI-8226 leukemia -3.68% | OVCAR-5 ovarian 9.91% | OVCAR-4 ovarian 1.26% | OVCAR-3 ovarian 5.75%

C#CCC(C(=O)OCC)C(=O)OCC
inactive: SK-MEL-2 melanoma 107% | EKVX NSCLC 95.1% | SN12C renal 109% | UO-31 renal 85% | TK-10 renal 98.7% | ACHN renal 102% | CAKI-1 renal 93.6% | A498 renal 94.6% | CCRF-CEM leukemia 104% | MOLT-4 leukemia 100% | SR leukemia 99.9% | RPMI-8226 leukemia 102% | OVCAR-8 ovarian 105% | OVCAR-5 ovarian 94.9% | OVCAR-4 ovarian 128% | SK-OV-3 ovarian 99.5% | IGROV1 ovarian 117% | OVCAR-3 ovarian 103% | HS 578T breast 104% | NCI/ADR-RES ovarian 105%

CC(C)CCNCC(C)(C)O
inactive: SK-MEL-2 melanoma 107% | EKVX NSCLC 106% | SN12C renal 110% | UO-31 renal 92.3% | TK-10 renal 104% | ACHN renal 107% | CAKI-1 renal 99.1% | A498 renal 105% | CCRF-CEM leukemia 116% | MOLT-4 leukemia 110% | SR leukemia 97.9% | RPMI-8226 leukemia 120% | OVCAR-8 ovarian 99.4% | OVCAR-5 ovarian 101% | OVCAR-4 ovarian 115% | SK-OV-3 ovarian 110% | IGROV1 ovarian 118% | OVCAR-3 ovarian 119% | HS 578T breast 118% | NCI/ADR-RES ovarian 118%

O=C(Nc1cc(F)cc2cccnc12)c1cnc(N2CCNCC2)cn1
inactive: SK-MEL-2 melanoma 104% | EKVX NSCLC 82.7% | SN12C renal 75% | UO-31 renal 29% | TK-10 renal 66.6% | ACHN renal 28.4% | CAKI-1 renal 52.4% | A498 renal 88.7% | CCRF-CEM leukemia 26.3% | MOLT-4 leukemia 24.5% | SR leukemia 29.5% | RPMI-8226 leukemia 93.1% | OVCAR-8 ovarian 72.4% | OVCAR-5 ovarian 83.4% | OVCAR-4 ovarian 11.2% | SK-OV-3 ovarian 100% | IGROV1 ovarian 43.5% | HS 578T breast 82.2% | NCI/ADR-RES ovarian 87.6%
active: OVCAR-3 ovarian 6.04%
